We go through 40 compounds from PubChem BioAssay (NCI).

The panel holds about 83,000 compounds, 20% with a hit somewhere; the sample as a whole holds those more often.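 How to read the values: 0–100, growth inhibition (40 = 60% inhibited); 0, no net growth; -100 to 0, cell death (-40 = 40% of starting cells died; -100 = all dead).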 A number with no mark means an inactive call. Calls of active or inactive are those of the source.

This test deals with T-47D breast. Put plainly: NCI-60 one-dose screen, 48 h (100 = growth as untreated, 0 = no growth, -100 = all killed). Particulars: 10 µM unless noted. The procedure: Growth inhibition of the T-47D human tumor cell line is measured as a screen for anti-cancer activity. Cells are grown in 96 well plates and exposed to the test compound for 48 hours. Compounds are tested at a single concentration, which is 10^-5 M for most compounds. The reported endpoint is percent growth (GI% or GIPRCNT), where numbers from 0 - 100% represent growth inhibition, and numbers from -100% - 0 represent cell death. For example, a value of 40 represents 60% growth inhibition. A value of 0 means no net growth occurred over the course of the experiment. A value of -40 indicates 40% of cells at the beginning of the experiment died by the end of the experiment. A value of -100 means all cells are dead at the end of the experiment.
NCI-60 Human Tumor Cell Lines Screen was performed using the standard one-dose NCI protocol, which is described in more detail at https://dtp.cancer.gov/discovery_development/nci-60/default.htm.
Compounds with GIPRCNT values below 10 were considered active. Activity score was based on GIPRCNT using the following formula: […]
Score is 0 for GIPRCNT values of 100 or above, 50 for GIPRCNT values of 0, and 100 for GIPRCNT values of -100.
On to `CC1Cc2c(Cl)ncnc2N(C)c2ccc(Cl)cc21` (stereo not given), for which the growth was 2.19% (active).

Take `CC1(C)CC[C@]2(C(=O)O)CC[C@]3(C)C(=CC[C@@H]4[C@@]5(C)C/C(=C/c6cccnc6)[C@H](O)C(C)(C)[C@@H]5CC[C@]43C)[C@@H]2C1`: the growth was 15.1% [100 µM].

Regarding `CC(C)=CCC[C@](C)(O)[C@H]1CC[C@]2(C)[C@@H]1CC[C@@H]1[C@@]3(C)CC/C(=N/O)C(C)(C)[C@@H]3CC[C@]12C`, the growth was 7.5% [100 µM] (active).

For `C=C(C)[C@@H]1CC[C@]2(C(=O)N3CCN(C)CC3)CC[C@]3(C)[C@H](CC[C@@H]4[C@@]5(C)C/C(=C/c6ccncc6)[C@H](O)C(C)(C)[C@@H]5CC[C@]43C)[C@@H]12`, the growth was 10.8% [100 µM].

For the compound `COc1ccc(C(=O)/C=C/c2ccccn2)c(O)c1`, the growth is 61.6%.

Turning to `CC1(C)CC[C@]2(C(N)=O)CC[C@]3(C)C(=CC[C@@H]4[C@@]5(C)C/C(=C/c6cccnc6)C(=O)C(C)(C)[C@@H]5CC[C@]43C)[C@@H]2C1`, the growth was 2.41% [100 µM] (active).

As to `Cc1nc(-c2ccccc2)sc1CC#N`, the growth is 103%.

For the compound `COc1ccc(C(=O)c2nccc3cc(OC)c(OC)cc23)cc1OC`, the growth is 79.4%.

As for `CC(C)[N+](C)(C)CC(O)COc1cccc2ccccc12` (stereo not given), the growth is 102%.

As for `[2H]C1([2H])CCN(C(=O)C2CC2)c2cc(NS(=O)(=O)c3ccc(-c4cccc(C(N)=O)c4)cc3)ccc21`, the growth is 19.5%.

`CCCc1cc2cc(-n3nc(C)c4c3CC(C)(C)CC4=O)cc(NC3CCSCC3)c2c(=O)[nH]1`: the growth is 54.7%.

Regarding `Cn1cc(-c2nnc(-c3cn(C)c4ncc(Br)cc34)o2)c2ccccc21`, the growth is 62%.

`Nc1cc(NN=C(c2ccc(O)cc2)c2ccc(O)cc2)c([N+](=O)[O-])cc1[N+](=O)[O-]`: the growth was -55.9% (active).

For the compound `COc1cc(OC)cc(C(=O)Nc2cc(-c3cccnc3)nc(NCCCN3CCOCC3)n2)c1`, the growth was 72.8%.

With `N/C(=N\c1nc2ccccc2[nH]1)NC(=O)Cc1cccc2ccccc12`, the growth is 71.4%.

For the compound `C[C@@H]1C[C@H]2C(=O)O[C@@H](C)[C@H](NC(=O)[C@H](Cc3cc(F)cc(F)c3)NC(=O)Nc3ccc(Cl)cc3F)C(=O)N3C[C@H](O)C[C@H]3C(=O)N3CCN(C)C[C@H]3C(=O)N[C@@H](C)C(=O)N2C1`, the growth is 19.2%.

In the case of `Cc1nc(Cl)cc(N(c2cc(Cl)nc(C)n2)c2ncc(C(=O)Nc3c(C)cccc3Cl)s2)n1`, the growth is 23.5%.

Turning to `N#Cc1c(N2CCOCC2)nc(=S)[nH]c1-c1ccco1`, the growth was 18.9%.

Take `COCCCNc1nc(NC(=O)c2cc(OC)cc(OC)c2)cc(-c2cccnc2)n1`: the growth was 63.8%.

With `CCCCCCCCCCCCCCNC(=O)Nc1ccc(Cl)c(Cl)c1`, the growth was 33.9%.

With `CCNC(=O)N1CCc2c(Cl)c3c(c(OC)c2[C@@H]1[C@H]1OCc2c1ccc(OC)c2OC)OCCO3`, the growth is 20.5%.

On to `O=C(N/N=C/c1ccc([N+](=O)[O-])cc1)c1ccc(Br)o1`, for which the growth is 131%.

Consider `CCOC(=O)/C(C#N)=C(\C)CCc1ccccc1`, for which the growth is 98.9%.

As for `C#C[C@]1(O)CC[C@H]2[C@@H]3CC=C4c5nc(N)sc5CC[C@]4(C)[C@H]3CC[C@@]21C`, the growth is 58.2%.

With `CC1Cc2c(Cl)ncnc2N(C)c2ccccc21` (stereo not given), the growth is 42.5%.

For the compound `C[C@]12CCc3nc(Nc4ccccc4)sc3C1=CC[C@@H]1[C@@H]2CC[C@]2(C)/C(=N/NC(N)=S)CC[C@@H]12`, the growth was 9.46% (active).

For `C=C(C)[C@@H]1CC[C@]2(C(=O)NCCCN)CC[C@]3(C)[C@H](CC[C@@H]4[C@@]5(C)CC[C@H](O)C(C)(C)[C@@H]5CC[C@]43C)[C@@H]12`, the growth was -12.8% [100 µM] (active).

For the compound `O=C1/C(=C/c2cccc(OCc3ccccc3)c2)Oc2cc(OCCN3CCCCC3)ccc21`, the growth was 89.9%.

With `ClC1=C(Cl)C(Cl)=C(Cl)C1=Cc1ccccc1`, the growth was -26.4% (active).

`CCN(CC)CCSC(=O)C(O)(c1ccccc1)C1CCCC1` (stereo not given): the growth was 109%.

For the compound `NC(=S)Cc1ccccc1`, the growth was 101%.

As to `Cc1ccc(-c2cc(O)c(-c3ccc(C)cc3C)cc2O)c(C)c1`, the growth is 67.1%.

In the case of `O=C1/C(=C/c2ccc(OCc3ccccc3)cc2)Oc2cc(OCCN3CCCCC3)ccc21`, the growth is 63.4%.

With `Nc1nc(Nc2ccccc2)c2ncn(Cc3ccc4c(c3)OCO4)c2n1`, the growth is 33.8%.

For the compound `CN(C)C(=S)Sc1ccc([N+](=O)[O-])cc1[N+](=O)[O-]`, the growth was -34.7% (active).

On to `c1ccc(-c2nc(N3CCCNCC3)c3nc(-c4ccccc4)oc3n2)cc1`, for which the growth was 46.9%.

Turning to `COc1cccc(-c2[nH]c(=S)ncc2C(=O)c2ccccc2)c1`, the growth is 104%.

For `O=S(=O)(NCc1ccccc1)c1ncnc2nc[nH]c12`, the growth was 107%.

With `Cc1ccc(Oc2c(/C=N/NC(=O)Cn3c(=O)sc4ccccc43)c(C)nn2-c2ccccc2)cc1`, the growth was 20.4%.

In the case of `CC(C)CSc1ncnc2nc[nH]c12`, the growth was 85.7%.
